Measured values as given in PubChem BioAssay.
Records with an inconclusive call do not appear. Activity calls are given as the source filed them.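 Rule for the calls, unless noted: active = viability loss from added drug above about 55%, and viability with drug at most 40%, in both replicates (limit read from the data, passing the limit was not always enough); inconclusive = both conditions met in only one replicate; inactive = neither replicate meets both conditions.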

Tests used:
[1] = Her2 expression decrease, cell viability multiplex – SKBR3 breast tumor cells, AlphaScreen, ATP viability, primary screen (AID 461;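 active = Her2 level under about 52% in both replicate screens, with viability over 70% of control, limit read from the data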;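 for Her2 level: lower value means less Her2 protein in the cells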;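 for viability: percent of carrier control wells set as 100% viability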); settings: SKBR3 Her2 protein level, 18-24 h, measured here: SKBR3 viability, ATP luminescence, at 10 µM
[2] = target: Receptor tyrosine-protein kinase erbB-2 (Homo sapiens) (UniProt P04626); assay: as above; settings: 18-24 h, at 10 µM, stronger effect = lower value
[3] = reduced viability of SK-BR-3 breast cancer cells – cell-based, 24 h, human, pilot screen (AID 572;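 active = viability at or below 10% of carrier control in both of two separate runs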;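 note: compound exposure lasted between 18 and 24 h rather than exactly 24 h; 100% = carrier-treated control wells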); settings: SK-BR-3 viability, CellTiter-Glo luminescence, at 10 µM, stronger effect = lower value
[4] = HUVEC growth inhibition – cell-based, human, primary screen (AID 575;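 active = viability at or below 30% in both replicate assays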;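 note: 100% = median of untreated cell wells with 0.1% DMSO on each plate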); settings: HUVEC proliferation, CellTiter-Glo luminescence, 72 h; at 10 µM; stronger effect = lower value
[5] = H69AR cell proliferation blockers – human, duplicate replicates, primary screen (AID 580;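 active = viability at or under a set limit in both replicates, limit being median viability minus 3 SD, cut at about 48% in these data, passing the limit was not always enough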;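 note: 100% = mean luminescence of untreated wells and 0% = no signal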); settings: H69AR lung tumor cells viability, ATP luminescence, 72 h; at 10 µM; stronger effect = lower value
[6] = MRP1 drug-resistance reversers in H69AR cells – cell-based, doxorubicin co-treatment, pilot screen (AID 601); settings: CellTiter-Glo, 72 h, at 10 µM; for differential viability (reversal): stronger effect = higher value
[7] = yeast transport mutant growth inhibition pilot in 384-well plates, post-Golgi transport modulator project (AID 636; in the data active = inhibition above about 31%); settings: absorbance 615 nm, about 18 h, stronger effect = higher value
[8] = growth suppression of yeast trafficking mutant, preliminary HTS, modulators of trafficking downstream of Golgi apparatus project, 1536-format plate, OD 615 nm (AID 637; in the data active = inhibition above about 30%); settings: yeast transport mutant growth, absorbance 615 nm, 18 h; stronger effect = higher value
[9] = S. cerevisiae growth inhibition in permissive medium (OD615), pilot counter-assay for S. cerevisiae lifespan shortening project, permissive growth control (AID 705;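 active = growth inhibition above 25% in both replicates, a cutoff set 3 SD above the mean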); settings: OD615, 24 h, at 10 µM, stronger effect = higher value
[10] = S. cerevisiae growth inhibition in restrictive medium, OD615, pilot screen, restrictive growth control, yeast lifespan reduction project (AID 706;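 active = growth inhibition above a set limit, 3 SD over mean compound inhibition, in both replicates, cut at about 43% in these data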;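 note: modified DeaD lifespan yeast strain shifted to restrictive glucose medium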); settings: OD615, 48 h, at 10 µM, stronger effect = higher value
[11] = doxorubicin toxicity protection in MRP-1 cells – H69AR cells, CellTiter-Glo, duplicate, MRP-1 activator project, pilot screen (AID 807;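 active = viability increase at or above a cutoff of the median across tested compounds plus 3 SD, cut at about 8.5% in these data, passing the limit was not always enough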;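 note: compound pretreatment 18-22 h then 72 h combined with doxorubicin; 0% = doxorubicin alone and 100% = vehicle without doxorubicin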); settings: H69AR viability with doxorubicin, CellTiter-Glo luminescence; at 10 µM; stronger effect = higher value
[12] = viability of HCT116 without oncogenic beta-catenin – human colon tumor cells, pilot screen (AID 823;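 active = cell viability at or below a set limit in both duplicate runs, the limit being the all-compound median minus 4 SD, cut at about 23% in these data, passing the limit was not always enough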;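 note: 0% = wells killed by 20 µM Hyamine and 100% = untreated DMSO cell wells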); settings: HCT116 beta-catenin knockout viability, CellTiter-Glo, 60 h; at 10 µM; stronger effect = lower value
[13] = viability of PTEN-null HCT116 cells – cell-based, HCT116 clonal line, CellTiter-Glo, pilot screen (AID 824;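 active = viability at or below 27.92% in each of two runs, the all-compound median minus 4 SD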;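 note: 0% = 20 µM Hyamine control and 100% = vehicle cell control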); settings: HCT116 PTEN-deleted viability, 60 h, at 10 µM, stronger effect = lower value
[14] = RAM pathway blockade in budding yeast – dse1pr::URA3 reporter, 5-FOA selection, pilot screen (AID 869;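 active = inhibition over a set limit, the all-compound mean plus 3 SD, in both replicate runs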;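 note: 0% = DMSO wells with no growth and 100% = 10 µM 1-NA-PP1 with full growth; RAM network block rescues cells from 5-FOA so hits raise OD615 growth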); settings: S. cerevisiae dse1pr::URA3 5-FOA growth, OD615, 2 d; at 10 µM; stronger effect = higher value; strain carries analog-sensitive mutant Cbk1 kinase
[15] = RAM signaling pathway blockade in yeast – S. cerevisiae, Pdr1DBD-CYC8 efflux-inhibited sensitized strain, primary screen (AID 1298;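 active = RAM network inhibition above 8.4% in each of two replicates, 3 SD over the compound average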;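 note: 0% = DMSO untreated cells without growth and 100% = 10 µM 1-NA-PP1 full growth; higher means more yeast growth rescued from 5-FOA killing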); settings: S. cerevisiae cbk1-as DSE1-URA3 strain, 5-FOA growth OD615, 2 d; at 50 µM; stronger effect = higher value
[16] = H69AR cells + 2 uM doxorubicin, measured here: viability with 2 uM doxorubicin, stronger effect = lower value
[17] = H69AR cells, compound alone cytotoxicity

Receptor tyrosine-protein kinase erbB-2 (Homo sapiens), sequence (P04626 whole entry, looked up): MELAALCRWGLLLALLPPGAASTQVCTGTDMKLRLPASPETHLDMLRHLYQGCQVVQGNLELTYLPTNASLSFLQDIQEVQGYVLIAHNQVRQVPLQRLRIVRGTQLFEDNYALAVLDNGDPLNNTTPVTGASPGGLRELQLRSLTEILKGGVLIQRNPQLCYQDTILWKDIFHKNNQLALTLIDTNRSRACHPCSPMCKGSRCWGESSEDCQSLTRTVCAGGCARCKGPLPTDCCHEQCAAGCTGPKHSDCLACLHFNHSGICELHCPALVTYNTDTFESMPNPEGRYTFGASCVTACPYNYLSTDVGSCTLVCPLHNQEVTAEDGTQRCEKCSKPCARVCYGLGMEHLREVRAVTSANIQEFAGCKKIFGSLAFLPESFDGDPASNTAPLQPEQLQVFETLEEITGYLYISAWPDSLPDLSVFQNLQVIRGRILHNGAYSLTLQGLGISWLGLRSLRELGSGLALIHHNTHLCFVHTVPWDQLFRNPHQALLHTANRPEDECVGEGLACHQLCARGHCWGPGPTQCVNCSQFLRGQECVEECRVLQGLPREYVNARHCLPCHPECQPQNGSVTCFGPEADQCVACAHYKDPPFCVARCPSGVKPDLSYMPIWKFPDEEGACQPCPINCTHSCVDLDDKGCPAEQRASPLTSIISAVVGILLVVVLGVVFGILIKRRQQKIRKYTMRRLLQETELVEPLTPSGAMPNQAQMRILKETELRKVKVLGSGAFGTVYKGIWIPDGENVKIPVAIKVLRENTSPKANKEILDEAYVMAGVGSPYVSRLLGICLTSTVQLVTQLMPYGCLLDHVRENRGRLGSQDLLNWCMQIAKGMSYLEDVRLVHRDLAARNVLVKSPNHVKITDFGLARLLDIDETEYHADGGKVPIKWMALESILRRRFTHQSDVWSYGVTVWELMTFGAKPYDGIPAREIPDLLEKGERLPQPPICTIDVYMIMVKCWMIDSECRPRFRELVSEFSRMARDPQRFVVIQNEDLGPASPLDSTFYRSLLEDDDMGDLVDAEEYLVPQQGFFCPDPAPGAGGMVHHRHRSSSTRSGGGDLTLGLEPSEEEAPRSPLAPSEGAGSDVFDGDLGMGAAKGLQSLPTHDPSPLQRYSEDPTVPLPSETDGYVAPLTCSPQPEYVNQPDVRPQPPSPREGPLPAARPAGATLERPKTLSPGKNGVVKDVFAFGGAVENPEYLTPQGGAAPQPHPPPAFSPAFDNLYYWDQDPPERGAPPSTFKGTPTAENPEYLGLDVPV

SMILES | viability [1] [%] | Her2 level [2] | viability [3] | viability [4] | viability [5] | differential viability (reversal) ([6]; H69AR cells + 2 uM doxorubicin) | viability [6, 16] [%] | viability [6, 17] [%] | inhibition [7] | inhibition [8] | growth inhibition [9] | growth inhibition [10] | viability increase [11] | viability [12] | viability [13] | inhibition [14] | RAM network inhibition [15]
CCN1CCN(CCCNC(=O)c2cc3sccc3n2CC)CC1 | 96.5 | 120% (inactive) | 96.5% (inactive) | 99% (inactive) | 89.4% (inactive) | -1.6% (inactive) | 91 | 89.4 | -0.27% (inactive) | 3% (inactive) | -3.32% (inactive) | -3.54% (inactive) | -1.72% (inactive) | 96.9% (inactive) | 98.6% (inactive) | 0.865% (inactive) | 1.23% (inactive)
COc1cc(C(O)c2nc3ccccc3n2C)cc(OC)c1OC (stereo not given) | 91.5 | 100% (inactive) | 91.5% (inactive) | 99.8% (inactive) | 103% (inactive) | 9.33% (inactive) | 93.2 | 103 | 1.95% (inactive) | -7.33% (inactive) | -7.22% (inactive) | -9.59% (inactive) | -0.62% (inactive) | 94.1% (inactive) | 93.3% (inactive) | 1.35% (inactive) | 0.78% (inactive)
CCN(CC)C(=O)COc1ccc2oc(C)c(C(=O)OC(C)C)c2c1 | 83 | 104% (inactive) | 83% (inactive) | 91.4% (inactive) | 74.1% (inactive) | -4.69% (inactive) | 78.8 | 74.1 | -1.69% (inactive) | -6% (inactive) | -11.4% (inactive) | -9.19% (inactive) | -6.09% (inactive) | 84.2% (inactive) | 84.8% (inactive) | 1.08% (inactive) | 7.42% (inactive)
c1ccc2c(c1)nc(NCCN1CCOCC1)c1nncn12 | 92 | 102% (inactive) | 92% (inactive) | 109% (inactive) | 94.7% (inactive) | 8.78% (inactive) | 85.9 | 94.7 | -1.67% (inactive) | 2.5% (inactive) | -10.4% (inactive) | -3.62% (inactive) | 1.59% (inactive) | 103% (inactive) | 103% (inactive) | -0.055% (inactive) | -0.1% (inactive)
Cc1onc(-c2ccccc2Cl)c1C(=O)Nc1cnn(Cc2ccccc2)c1 | 88.5 | 98% (inactive) | 88.5% (inactive) | 73.6% (inactive) | 81.5% (inactive) | -5.4% (inactive) | 86.9 | 81.5 | -5.73% (inactive) | 0.33% (inactive) | -12.3% (inactive) | -9.34% (inactive) | 1.54% (inactive) | 83.2% (inactive) | 73% (inactive) | 1.07% (inactive) | 2.37% (inactive)
